# Counter-ions that a name gives are not always drawn.
# Columns and labels:
# Assay in all cases: Euclidean distance of Cell Painting phenotypic profile (signed KS, 77 features) to DMSO centroid (dimensionless distance); 5 or 10 uM (library dependent); higher = stronger phenotypic change vs DMSO (phenoactivity)
# Conditions in all cases: 48 h
# 786-O = test system: 786-O
# In short: (§1)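 Library compounds were applied at 10 or 5 uM, depending on the library, with 0.1% DMSO final, for 48 h to five cancer lines and a healthy fibroblast line. After staining, cells were imaged confocally at 20X across 9 fields per well, and Harmony extracted 77 features, each scored as a signed Kolmogorov-Smirnov statistic against vehicle wells on the same plate. Phenoactivity is the Euclidean distance between each profile and the median vehicle profile, with profiles first plate-position corrected, correlation-weighted and averaged over replicates at the top dose.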
# A549 = test system: A549
# In short: as §1
# DU145 = test system: DU145
# In short: as §1
# FB = test system: FB
# In short: as §1
# HEPG2 = test system: HEPG2
# In short: as §1
# OVCAR4 = test system: OVCAR4
# In short: as §1
Structure (SMILES),Euclidean distance (786-O),Euclidean distance (A549),Euclidean distance (DU145),Euclidean distance (FB),Euclidean distance (HEPG2),Euclidean distance (OVCAR4)
O=C(O[C@H]1CN2CCC1CC2)N1CCc2ccccc2[C@@H]1c1ccccc1 [Solifenacin succinate],1.31,1.56,1.17,2.68,2.17,1.98
CCN(CC)CCCCNc1ncc2cc(-c3cc(OC)cc(OC)c3)c(NC(=O)NC(C)(C)C)nc2n1,3.18,1.42,2.75,3.93,1.84,1.16
COc1cccc(CCc2ccccc2OCC(CN(C)C)OC(=O)CCC(=O)O)c1 (centres undefined) [Sarpogrelate hydrochloride],0.73,1.36,0.739,1.27,0.99,1.63
Cc1cc(Nc2nc(N[C@@H](C)c3ccc(F)cc3)c(C#N)cc2F)n[nH]1,3.5,3.48,2.73,2.42,2.18,2.77
CN1CCOC(c2ccccc2)c2ccccc2C1 (centres undefined) [Nefopam HCl],1.21,0.668,0.813,1.07,0.77,1.29
Cc1cc(N2CCOCC2)ccc1Nc1nc(NC2CCCCC2)c2[nH]cnc2n1,1.79,2.73,1.25,1.29,1.78,1.73
COc1cccc(-c2cc(=O)c3ccccc3o2)c1N,1.16,1.4,0.841,0.911,1.94,0.844
COC(=O)[C@@H]1[C@H]2C[C@H]3c4[nH]c5ccccc5c4CCN3C[C@@H]2CC[C@@H]1O [Yohimbine HCl],1.79,0.764,0.901,0.844,0.549,0.758
Cc1cccc(Oc2cnc(=O)[nH]c2)c1,1.47,1.3,1.39,1.47,0.543,0.931
N#Cc1ccc2[nH]cc(CCCCN3CCN(c4ccc5oc(C(N)=O)cc5c4)CC3)c2c1 [Vilazodone HCl],2.53,2.23,1.66,1.66,2.24,1.77
O=C(Nc1ccccc1-c1cn2c(CN3CCNCC3)csc2n1)c1cnc2ccccc2n1,6.03,5.64,5.63,5.74,5.23,5.14
C[C@H](NC(=O)/C(C#N)=C/c1cccc(Br)n1)c1ccccc1,3.27,3.07,3.01,3.17,2.6,2.17
O=C(O)/C=C/c1ccc(Cn2ccnc2)cc1 [Ozagrel],1.04,0.773,1.51,0.921,0.736,1.43
Cc1cc(O)c2c(c1)C(=O)c1cccc(O)c1C2=O [Chrysophanic Acid],1.36,0.646,1.3,1.64,1.34,1.43
Cc1cccc(Nc2cc(Cl)nc(SCC(=O)O)n2)c1C,1.08,0.839,0.785,0.914,0.873,0.647
CO/N=C(\C(=O)N[C@@H]1C(=O)N2C(C(=O)O)=C(CSC(=O)c3ccco3)CS[C@H]12)c1csc(N)n1 [Ceftiofur],0.442,0.362,0.719,0.698,1.81,1.07
CNC(=O)c1cc(Oc2ccc3nc(N[C@@H]4CCCC[C@H]4O)sc3c2)ccn1,0.859,1.04,1.3,1.9,0.898,1.22
Clc1cccc(Cl)c1NC1=NCCN1 [Clonidine HCl],1.05,1.46,1.32,1.16,0.83,1.24
CCN(CC)C(=O)N1CCN(C)CC1 [Diethylcarbamazine citrate],0.755,0.674,0.703,0.826,0.536,1.14
COc1ccc(-c2coc3cc(O)cc(O)c3c2=O)cc1 [Biochanin A],0.496,0.937,0.839,0.805,1.1,0.958
CC(CCc1ccc(O)cc1)NCC(O)c1ccc(O)cc1 (centres undefined) [Ractopamine HCl],0.802,0.83,0.987,1.14,0.522,1.07
NC(=O)c1cccnc1 [Nicotinamide (Vitamin B3)],0.857,0.597,2.86,0.938,0.669,1.28
Oc1c(Cl)cc(Cl)c2cccnc12 [Chloroxine],2.07,2.64,1.54,1.48,2.06,2.02
CC(=O)Nc1ccc(OC(=O)c2ccccc2OC(C)=O)cc1 [Benorylate],1.08,1.08,1.31,1.41,0.561,1.13

# From the supplement of paper PMC10127200
